Experimental data from PubChem BioAssay.
Activity calls are given as the source filed them.

assay: MM1S myeloma cell viability, profiling panel, resazurin fluorescence, basal, 24 h, PK04 Diversity Set (AID 1174); conditions: higher = more signal, called active from +8 up or from −8 down;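 also: MM1S multiple myeloma cell line; test concentration not given here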

| SMILES | z-score |
| --- | --- |
| CCCC=C(CCC)[C@@H](NC(=O)c1ccc(-c2ccccc2)cc1)c1ccc(C(=O)OC)cc1 | -0.438 (inactive) |
| COC(=O)[C@@]1(Cc2ccccc2)[C@H]2c3cc(C(=O)N4CCCC4)n(Cc4ccccn4)c3C[C@H]2CN1C(=O)c1ccccc1 | -1.45 (inactive) |
| O=C(CS)NCCCCCNC(=O)[C@@H]1C[C@@H]2C(=O)N[C@@H](Cc3ccccc3)C(=O)N2[C@@H]1c1ccc(O)cc1 | 0.0755 (inactive) |
| CC(C)C[C@@H]1NC(=O)[C@H]2C[C@@H](C(=O)NCCCCCCN(C)C)[C@@H](c3cccc(OCCO)c3)N2C1=O | -0.891 (inactive) |
| COCCCNC(=O)[C@@]1(CCS(=O)(=O)c2ccccc2)N=C(c2ccc(OCCCO)cc2)O[C@H]1c1ccccc1 | 0.745 (inactive) |
| Cc1ccc(S[C@]2(C(=O)NCC(F)(F)F)CC(=O)N(Cc3ccccc3Cl)[C@@H]2c2ccc(CO)cc2I)cc1 | -3.29 (inactive) |
| O=C1O[C@@H](c2ccccc2)[C@@H](c2ccccc2)N2[C@@H](c3ccc(OCCO)cc3)[C@]3(C(=O)Nc4ccc(C#CCCO)cc43)[C@@H](C(=O)N3CCCCCCC3)[C@H]12 | 0.605 (inactive) |
| CCOC(=O)C1=CCC(c2cc3ccccc3[nH]2)NC1 (stereo unspecified) | -0.79 (inactive) |
| O=C1NC(=O)C2C1C=CC(C(O)Cc1ccccc1)N2Nc1ccccn1 (stereo unspecified) | -0.164 (inactive) |
| C#C[C@@H]1Oc2ccccc2S(=O)(=O)N2CCC[C@H]12 | -0.46 (inactive) |
| COc1ccc([Si](C)(C)[C@H]2[C@H](CCO)O[C@@]3(C(=O)N(Cc4cccc(NC(=O)[C@H](C)O)c4)c4ccccc43)[C@@H]2C)cc1 | -9.08 (active) |
| C=CCOC(=O)[C@H]1[C@@H]2C(=O)O[C@@H](c3ccccc3)[C@@H](c3ccccc3)N2[C@@H](c2ccc(OCCOC(=O)[C@H]3C[C@H]4C(=O)N5CCC[C@H]5C(=O)N4[C@H]3c3cccc(OCCO)c3)cc2)[C@]12C(=O)Nc1ccc(I)cc12 | -0.376 (inactive) |
| C=C(/C(=C/C[C@@H](OC(=O)c1ccncc1)c1ccc(OCCO)cc1)c1cnc2ccccc2c1)C(C)C | -0.684 (inactive) |
| O=C1C[C@]2(c3ccc([N+](=O)[O-])cc3)C(=O)N(CCN3CCOCC3)c3cc(CO)ccc3[C@H]2N1CC12CC3CC(CC(C3)C1)C2 | 0.639 (inactive) |
| CC(C)C[C@@H]1NC(=O)[C@H]2C[C@@H](C(=O)O)[C@@H](c3ccc(O)cc3)N2C1=O | 0.816 (inactive) |
| COCCOC(=O)N1C(=O)[C@@]2(c3cc(C#Cc4ccc(OC)cc4)ccc31)[C@H](c1ccc(O)cc1)N1[C@H](c3ccccc3)[C@H](c3ccccc3)OC(=O)[C@H]1[C@@H]2C(N)=O | -1.02 (inactive) |
| CC(C)NC(=O)[C@@]1(C)c2ccccc2C(=O)N(Cc2cc(F)cc(C(F)(F)F)c2)[C@H]1c1ccc(CO)cc1 | 0.0847 (inactive) |
| COCCOC(=O)N1C(=O)[C@@]2(c3ccccc31)[C@H](C(N)=O)[C@H]1C(=O)O[C@H](c3ccccc3)[C@H](c3ccccc3)N1[C@@H]2c1ccccc1OCCO | -2.56 (inactive) |

| SMILES | z-score |
| --- | --- |
| CN1C(=O)C2C=CC(C(O)c3ccc(I)cc3)N(NC(=O)OC(C)(C)C)C2C1=O (stereo unspecified) | -0.694 (inactive) |
| C=CCC(OC(C)=O)[C@@H]1[C@@H](N(Cc2cc3ccccc3o2)C(=O)Cc2ccc(F)cc2)c2cc(OCCCO)ccc2N1C(=O)Cc1ccc(OC)cc1 (stereo partly specified) | 0.301 (inactive) |
| CN1C(=O)C2C=CC(C(O)C(c3ccccc3)c3ccccc3)N(NC(=O)OC(C)(C)C)C2C1=O (stereo unspecified) | -0.861 (inactive) |
| COCCCNC(=O)[C@]1(CCC(=O)OC(C)(C)C)N=C(c2ccc(OCCCO)cc2)O[C@@H]1c1ccccc1N=[N+]=[N-] | -0.637 (inactive) |
| O=C1O[C@@H](c2ccccc2)[C@@H](c2ccccc2)N2[C@@H](c3ccccc3OCCO)[C@]3(C(=O)Nc4ccc(C#CCCO)cc43)[C@@H](C(=O)O)[C@H]12 | 0.649 (inactive) |
| CN1C(=O)C2C(C1=O)C1C=C(CCCO)C2C(c2ccc(CN3CCCC3)cc2)N1C (stereo unspecified) | -1.78 (inactive) |
| COC(=O)[C@@]1(Cc2ccc(F)cc2)[C@@H]2C(=CC(=O)[C@H]2CC(=O)C(=O)N(C)C)CN1C(=O)c1ccccc1 | -2.73 (inactive) |
| [N-]=[N+]=NCc1ccccc1C[C@]1(C(=O)NCc2ccccc2)N=C(c2ccc(OCCCO)cc2)O[C@H]1c1ccccc1N=[N+]=[N-] | -1.53 (inactive) |
| C=C(COC)/C(=C/C[C@H](OC(=O)c1ccncc1)c1ccc(CO)o1)c1cc(C(=O)OC)ccc1OC | -0.486 (inactive) |
| CS(=O)(=O)CCOC(=O)C1=CC(CCCO)=CC(c2cccs2)N(Cc2cccc(OC(F)(F)F)c2)C=C1C(=O)OCCS(C)(=O)=O (stereo unspecified) | -1.21 (inactive) |
| CCCNC(=O)[C@@H]1c2ccccc2C(=O)N(Cc2ccccc2Cl)[C@H]1c1ccc(CO)cc1 | 0.496 (inactive) |
| CCc1cccc(NC(=O)O[C@H]2[C@H](OC(=O)Nc3ccc4c(c3)OCO4)[C@@H](OC(=O)Nc3ccc4c(c3)OCO4)[C@@H](OC)O[C@@H]2CO)c1 | -0.517 (inactive) |
| COC(=O)[C@@]1(Cc2ccc(OC)cc2)[C@H]2c3cc(C(=O)N4CCCC4)n(Cc4cc(F)c(F)c(F)c4)c3C[C@H]2CN1C(=O)c1ccccc1 | -2.23 (inactive) |
| CN(C)C(=O)[C@@]1(Cc2ccccc2)N=C(c2ccc(OCCCO)cc2)O[C@H]1c1ccccc1CN=[N+]=[N-] | -1.23 (inactive) |
| COc1ccc([Si](C)(C)[C@@H]2[C@@H](CCO)O[C@]3(C(=O)N(Cc4ccc(NC(C)=O)cc4)c4ccccc43)[C@H]2C)cc1 | -5.15 (inactive) |
| O=C1O[C@@H](c2ccccc2)[C@@H](c2ccccc2)N2[C@@H](c3ccc(O)cc3)[C@]3(C(=O)Nc4ccccc43)[C@@H](C(=O)O)[C@H]12 | -0.14 (inactive) |
| O=C1c2ccccc2[C@@]2(Cc3ccccc3N(C3CC3)C2=O)[C@H](c2ccc(CO)cc2)N1Cc1ccccc1C(F)(F)F | 0.187 (inactive) |
| O[C@@H](Cc1ccccc1)[C@H]1C2C=CCCC(c3ccccc3)=C2CN1Cc1cccc(Cl)c1 (stereo partly specified) | -0.146 (inactive) |
